Reference: PubChem BioAssay (NCATS)
Results filed as inconclusive are left out. Active and inactive are the calls of the source. The call rests on the fitted dose curve; in most records, active means well fitted curve in the direction sought with a large enough effect; inconclusive means small, poorly fitted or top-dose-only effect, or another doubt; inactive means no such curve, though single readings can be large; an effect the other way counts as inactive or inconclusive.

Experiments:
[1] = MultiTox-Fluor Cytotoxicity Assay - LYMP1-001 - Dead Cells (AID 946); further: potency means the concentration at half of the fitted maximal effect
Outline: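 Cytotoxicity as increased dead-cell protease fluorescence (bis-AAF-R110, 485/520 nm), read 60 min after MultiTox-Fluor reagent. Human lymphoblastoid line exposed 16 h; Hill-fitted AC50, with DMSO as 0% and 15 uM tetraoctylammonium bromide as 100%.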

[2] = MultiTox-Fluor Cytotoxicity Assay - LYMP1-001 - Live Cells (AID 947)
[3] = Cell Viability - LYMP1-002 - Assay at 16 hr (AID 948); further: potency means the concentration at half of the fitted maximal effect
Outline: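 Seed 2500 LYMP1-002 cells per well in complete medium and hold 5 hr at 37 C. Add compound across a concentration series and incubate 16 hr at 37 C. Add CellTiter-Glo, wait 30 min at room temperature, read luminescence.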

[4] = MultiTox-Fluor Cytotoxicity Assay - LYMP1-003 - Dead Cells (AID 961); further: nearly all actives have a fitted effect of over 70% in size; further: potency means the concentration at half of the fitted maximal effect
Outline: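 Dead-cell protease release, detected as bis-AAF-R110 fluorescence at 485/520 nm, was measured in LYMP1-003 cells after 16 h compound treatment at 37 C. AC50 values came from Hill-modeled qHTS curves normalized to DMSO (0%) and 15 uM tetraoctylammonium bromide (100%).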

[5] = MultiTox-Fluor Cytotoxicity Assay - LYMP1-003 - Live Cells (AID 962);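 further: cells exposed to compound for 16 hours at 37 °C; cytotoxic hits lower the live-cell protease signal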
Outline: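 Acute cytotoxicity is scored as a drop in live-cell protease activity in human lymphoblastoid LYMP1-003 cells after 16 hr compound exposure at 37 C. AC50 values come from Hill-equation modelling of concentration-response data.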

[6] = Cell Viability - LYMP1-003 - Assay at 24 hr (AID 963); further: potency means the concentration at half of the fitted maximal effect
Outline: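 Cytotoxicity is scored as a concentration-dependent fall in ATP-linked luciferase signal in human lymphoblastoid LYMP1-003 cells treated 24 hr at 37 C in complete culture medium.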

[7] = Cell Viability - LYMP1-003 - Assay at 40 hr (AID 964); further: nearly all actives have a fitted effect of over 60% in size; further: potency means the concentration at half of the fitted maximal effect
Outline: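 Luminescent ATP signal (CellTiter-Glo) served as the viability read-out after 40 hr compound treatment of human lymphoblastoid LYMP1-003 cells at 37 C. Decreases in ATP were fitted with the Hill equation to give AC50.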

[8] = Cell Viability - LYMP2-003 (AID 965);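 further: cells exposed to compounds for 24 h before reading; nearly all actives have a fitted effect of over 50% in size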; further: potency means the concentration at half of the fitted maximal effect
Outline: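 Seed 2500 lymphoblastoid cells/well; incubate 5 hr, 37 C; add compounds; incubate 24 hr, 37 C; add CellTiter-Glo, 30 min RT; read luminescence. AC50 from Hill fit.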

[9] = Cell Viability - LYMP2-004 (AID 966); further: nearly all actives have a fitted effect of over 65% in size; further: potency means the concentration at half of the fitted maximal effect
Outline: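 qHTS cytotoxicity: human lymphoblastoid line, 24 hr compound treatment, 37 C, complete medium. Viability read as cellular ATP via luciferase luminescence; tetraoctylammonium bromide served as positive control.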

[10] = Cell Viability - LYMP2-009 (AID 968);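 further: cells exposed to compound for 24 h at 37 °C; nearly all actives have a fitted effect of over 55% in size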; further: potency means the concentration at half of the fitted maximal effect
[11] = Cell Viability - LYMP2-011 (AID 969); further: nearly all actives have a fitted effect of over 60% in size; further: potency means the concentration at half of the fitted maximal effect
Outline: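 In this qHTS cytotoxicity format, compounds are tested across concentrations on human lymphoblastoid cells in complete medium for 24 hours at 37 C. Viability is taken as cellular ATP measured by luciferase luminescence.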

[12] = Cell Viability - LYMP2-013 (AID 970);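 further: cells exposed to compound for 24 h at 37 °C; nearly all actives have a fitted effect of over 55% in size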; further: potency means the concentration at half of the fitted maximal effect
Outline: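 Cytotoxicity is scored as a concentration-dependent drop in intracellular ATP in human lymphoblastoid cells after 24 hr compound exposure at 37 C. ATP is quantified by luciferase luminescence, and AC50 values come from Hill-equation modeling.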

[13] = Cell Viability - LYMP2-015 (AID 971); further: nearly all actives have a fitted effect of over 55% in size; further: potency means the concentration at half of the fitted maximal effect
Outline: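 Cells are seeded at 2500 per well and incubated 5 hr at 37 C. Compounds are added across a concentration series for 24 hr at 37 C. CellTiter-Glo is added, and luminescence is read after 30 min at room temperature.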

[14] = MultiTox-Fluor Cytotoxicity Assay - LYMP1-002 - Dead Cells (AID 960); further: nearly all actives have a fitted effect of over 60% in size; further: potency means the concentration at half of the fitted maximal effect
Outline: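 Cells were plated, rested 5 hr, then treated with compound dilution series for 16 hr at 37 C. After adding substrate reagent and 60 min at room temperature, dead-cell protease fluorescence gave concentration-response curves fitted by the Hill equation.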

[15] = Cell Viability - LYMP2-005 (AID 967);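 further: series mostly up to about 92 µM; cells exposed to compound for 24 h at 37 °C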
Outline: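 Acute cytotoxicity is scored as a concentration-dependent drop in intracellular ATP in human lymphoblastoid LYMP2-005 cells after 24 h compound treatment. ATP is quantified by luciferase luminescence, and AC50 is derived by Hill-equation modelling.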

Measured: Potency

C[C@H](CCC(=O)O)[C@H]1CC[C@H]2[C@@H]3CC[C@@H]4C[C@H](O)CC[C@]4(C)[C@H]3C[C@H](O)[C@]12C
not listed: [14] | [15]
inactive: all other assays above

Cc1ncc[nH]1
inactive: all assays above

CCOC(C)OCC
inactive: all assays above

CO/N=C(/C(=O)N[C@@H]1C(=O)N2C(C(=O)O)=C(COC(N)=O)CS[C@H]12)c1ccco1
not listed: [14]
inactive: all other assays above

OCc1ccccc1
inactive: all assays above

CC1=CC(=O)NS(=O)(=O)O1
not listed: [15]
inactive: all other assays above

CC/C=C\C/C=C\C/C=C\CCCCCCCC(=O)O
inactive: [1] | [3] | [14] | [4] | [5] | [6]
active: [8] 39.8 µM | [10] 50.1 µM | [13] 50.1 µM

CC[C@H]1OC(=O)[C@H](C)[C@@H](O[C@H]2C[C@@](C)(OC)[C@@H](O)[C@H](C)O2)[C@H](C)[C@@H](O[C@@H]2O[C@H](C)C[C@H](N(C)C)[C@H]2O)[C@](C)(O)C[C@@H](C)CN(C)[C@H](C)[C@@H](O)[C@]1(C)O
inactive: all assays above

C[C@H]1O[C@@H](O[C@H]2[C@@H](O)C[C@H](O[C@H]3[C@@H](O)C[C@H](O[C@H]4CC[C@@]5(C)[C@H](CC[C@@H]6[C@@H]5C[C@@H](O)[C@]5(C)[C@@H](C7=CC(=O)OC7)CC[C@]65O)C4)O[C@@H]3C)O[C@@H]2C)C[C@H](O)[C@@H]1O
active: [1] 0.794 µM | [3] 0.199 µM | [4] 1.58 µM | [6] 0.251 µM | [7] 0.158 µM

C=C1C(CCl)(CCl)C2(Cl)C(Cl)C(Cl)C1(Cl)C2(Cl)Cl (stereo unspecified)
inactive: [5]
active: [1] 50.1 µM | [3] 50.1 µM | [14] 31.6 µM | [4] 50.1 µM | [6] 50.1 µM | [8] 50.1 µM | [9] 39.8 µM | [10] 39.8 µM | [11] 50.1 µM | [12] 50.1 µM | [13] 39.8 µM

[O-][N+](=Nc1ccccc1)c1ccccc1
not listed: [8]
inactive: all other assays above
